MARV entry inh: qHTS for inhibitors of binding or entry into cells for Marburg Virus. AID 540276, 2011. 300,000 compounds, 1.8% hits. Potency, µM (titrated, usually from 37.8 µM), without a hit: at the highest dose activity change, negative = inhibition, most hits filed as inhibitors. Marburg virus pseudotyped entry inhibition, cell reporter; calls by dose curve; tested in HEK293 cells; note: potency is the fitted concentration of half-maximal effect; % is set by controls: 0 for no effect and ±100 for the full control effect
Shiga toxin inh: A qHTS for Small Molecule Inhibitors of Shiga Toxin. Vero cells, Shiga toxin protein synthesis inhibition reporter. 290,000 compounds, 9.2% hits. inhibition, % at 38.7 µM. AID 2315, 2010; in the data active = inhibition mostly above about 28%, no sharp cut-off; inactive = mostly below about 43%; note: 0% is about no effect
Pf growth 48h: Primary qHTS for delayed death inhibitors of the malarial parasite plastid, 48 hour incubation; 310,000 compounds, 5.9% hits; P. falciparum luciferase growth in erythrocytes, 48 h; Potency, µM (top dose mostly 28.7 µM), for inactives: at the top dose activity change, negative = inhibition, most hits filed as inhibitors; note: potency is the fitted concentration of half-maximal effect; % is set by controls: 0 for no effect and ±100 for the full control effect
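Cell-based growth assay: transgenic P. falciparum expressing firefly luciferase, cultured in red cells within RPMI 1640 containing 0.5% w/v Albumax, 24 mM bicarbonate and gentamycin. A drop in luciferase activity indicates inhibition.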
Lassa entry inh: qHTS for Inhibitors of binding or entry into cells for Lassa Virus | Lassa virus pseudotype entry inhibition, cell reporter | Potency, µM (series often up to 37.9 µM), for inactives: top-dose activity change, negative = inhibition, hits mostly inhibitors | 300,000 compounds, 1.2% hits; calls by dose curve; tested in HEK293 cells; note: potency is the fitted concentration of half-maximal effect; % is set by controls: 0 for no effect and ±100 for the full control effect; nearly all actives have a fitted effect of over 50% in size
Pf growth 96h: Primary qHTS for delayed death inhibitors of the malarial parasite plastid, 96 hour incubation | AID 504834, 2011 | Potency, µM (titrated, usually from 28.7 µM), without a hit: at the top dose activity change, negative = inhibition, usual class: inhibitors | 320,000 compounds, 6.9% hits | P. falciparum luciferase reporter growth, 96 h; note: potency is the fitted concentration of half-maximal effect; % is set by controls: 0 for no effect and ±100 for the full control effect
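Two parasite generations (96 h, 37 C, 5% CO2) of compound exposure in infected erythrocytes (0.05% parasitemia, 2% hematocrit). Luciferase-reporter P. falciparum; decreased luminescence indicates inhibited growth, aimed at apicoplast-acting delayed death.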
Cycloheximide cs: Cycloheximide Counterscreen for Small Molecule Inhibitors of Shiga Toxin | AID 2314, 2010 | cell reporter, cycloheximide protein synthesis inhibition counterscreen | max response, % | 300,000 compounds, 12% hits; in the data active = max response mostly above about 13%, no sharp cut-off; inactive = mostly below about 14%; note: read at 38.3 µM for the half of the compounds with a filed dose; 0% is about no effect
Active calls of the source: *; i = inactive; ? = inconclusive; . = no result given; [ ] = another dose, or the depositor's remark. An excerpt weighted towards active compounds, which were near 19% of everything screened. Unless noted, calls come from the whole dose curve; as a rule, active = well fitted inhibition curve with a large enough effect; inconclusive = small, poorly fitted or top-dose-only effect, or another doubt; inactive = no such curve, though single readings can be large or run the other way.

SMILES | MARV entry inh | Shiga toxin inh | Pf growth 48h | Lassa entry inh | Pf growth 96h | Cycloheximide cs
Cc1csc(NC(=O)c2nn(C)c(C)c2[N+](=O)[O-])n1 | 40.3% | 52.2* | 102.6% | 29.0% | 114.3% | 24.8*
CC(OC(=O)c1ccc(S(=O)(=O)NCc2ccco2)cc1)C(=O)Nc1ccc(Cl)cn1 (stereo unspecified) | ? | 68.4* | 1.8% | -2.6% | 1.1% | 37.6*
O=C(N/C(=C\c1cccnc1)C(=O)N1CCC(O)CC1)c1ccccc1 | 6.0%[46.1 µM] | -1.1 | 6.8% | 0.7% | 27.2% | -6.8
COc1ccc(-c2csc(NC(=O)CN3C(=O)C4CC=CCC4C3=O)n2)cc1 (stereo unspecified) | . | . | -15.0% | . | 53.0% | .
COc1ccc(OC)c(NC(=O)Cc2nn(C)c(=O)c3ccccc23)c1 | ? | 12.5 | 10.2% | -4.2% | 4.5% | -3.7
NS(=O)(=O)c1ccc(NC(=O)N[C@@H](Cc2ccccc2)C(=O)O)cc1 | 8.7% | -5.1 | 0.4% | -2.3% | 12.5% | -2.0
Oc1[nH]c2ccccc2c1N=Nc1ccccc1F | ? | 125.5* | 241.4% | 14.5% | ? | 20.7*
Cc1ccccc1P(=O)(CO)c1ccccc1C | -3.0% | 20.2 | -1.5% | -7.1% | . | -3.8
COc1ccc2c(c1OC)C(=O)OC2Nc1ccc(S(=O)(=O)N=C(N)N)cc1 (stereo unspecified) | . | 16.9 | 4.1% | . | 26.1% | -1.6
Cc1ccccc1NC(=O)/C=C/c1ccc([N+](=O)[O-])s1 | ? | 1.5 | 7.38µM* | ? | 11.7µM* | 12.5
COC(=O)c1cn(C(=O)c2ccccc2)c2ccccc12 | . | 17.1 | 30.8% | . | 38.3% | 0.6
NC(=O)COC(=O)CCCSc1nc2ccccc2s1 | -20.2% | 14.7 | -3.4% | ? | -44.2%[1.15 µM] | -7.0
COc1ccc2cc(-c3[nH]ncc3CN3CCCC3c3nonc3C)ccc2c1 (stereo unspecified) | . | 50.9* | -22.2% | . | 4.65µM* | 34.6*
Nc1cc(C(F)(F)F)ccc1OCC1CCCO1 (stereo unspecified) | . | 20.9* | 1.8% | . | -20.6% | 25.6*
CCOC(=O)c1cnn(-c2ccccc2)c1-n1cccc1C(=O)C(=O)N(CC)CC | 12.7% | -4.5 | -9.3% | 1.9% | ? | 5.6
Cc1ccsc1/C=C1\SC(N)=NC1=O | ? | 25.3 | 1.7% | -0.7% | 128.3% | 20.1*
CN1CCN(CCOC2c3ccccc3CSc3ccc(Cl)cc32)CC1 (stereo unspecified) | ? | -8.6 | ? | 20.6µM* | 10.4µM* | -6.2
[O-]/C(=C(\C(=S)Nc1ccc(Cl)cc1)[n+]1ccccc1)c1ccc(OC(F)F)cc1 | . | 12.2 | 10.4µM* | . | -4.5% | 11.4
O=C1OC(c2ccccc2)=N/C1=C\C=C\c1ccccc1[N+](=O)[O-] | 22.5% | -2.7 | 19.1% | 11.8% | 0.465µM* | -0.8
O=C(O)c1ccccc1OCC1CCCO1 (stereo unspecified) | -5.7%[46.1 µM] | 21.1 | 14.5% | 15.9%[46.1 µM] | 34.3% | 7.3
O=C(CCn1c(=O)c2cccn2c2cccnc21)NCc1ccccc1Br | . | . | . | 0.7%[46.1 µM] | . | .
CN(C(=O)CCc1nc(-c2ccccc2F)no1)c1ccccc1 | . | 98.3* | ? | . | -30.5% | 41.4*
CCC(=O)Nc1c(C)nn(-c2ccc(C)c(C)c2)c1C | 9.1% | 65.2* | -2.6% | 0.3% | -16.3% | 21.9*
Nc1n[nH]c(C(F)(F)F)c1-c1ccccc1 | 13.6%[46.1 µM] | -6.3 | 16.4%[5.75 µM] | 13.0%[46.1 µM] | 76.9% | 1.9
Clc1ccc(C2[C@H]3CN(Cc4cccnc4)[C@H](c4ccccc4)C34CC2(c2cccnc2)C4)cn1 (stereo partly specified) | . | -2.0 | 10.4µM* | . | 4.65µM* | -4.8
SMILES | MARV entry inh | Shiga toxin inh | Pf growth 48h | Lassa entry inh | Pf growth 96h | Cycloheximide cs
O=C(O)C(=O)/C(=C\c1ccc([N+](=O)[O-])cc1)c1ccc2ccccc2n1 | . | 49.4* | 305.0% | . | i | 27.2*
Cc1ccc(OCC(=O)Nc2cccc(S(=O)(=O)N3CCOCC3)c2)c([N+](=O)[O-])n1 | 2.8%[46.1 µM] | -2.1 | ? | 8.9% | -31.8%[5.75 µM] | -0.4
Cc1[nH]n(-c2ccccc2)c(=O)c1C=NCCc1ccccc1 | . | 65.8* | 13.7% | . | 37.6%[5.75 µM] | 20.9*
Cc1cc(C(=O)COC(=O)CN(C)S(=O)(=O)c2ccc(Cl)cc2)c(C)n1Cc1cccs1 | -13.1% | 25.6 | -15.7% | -4.5% | 12.3% | 11.8
Cc1ccc(C(=O)CSc2nc(N)cc(=O)[nH]2)cc1C | 6.7%[46.1 µM] | 14.3 | 5.6% | -21.3%[46.1 µM] | 115.5% | -2.3
O=C1Nc2ccccc2C1C(C[N+](=O)[O-])c1ccccn1 (stereo unspecified) | . | -3.4 | . | . | -14.3% | -2.5
Cc1ccc(C(C)C)cc1NC(=O)Nc1ccc([N+](=O)[O-])cc1 | . | 33.6* | 4.15µM* | . | 3.29µM* | 33.2
Cc1nonc1C(=O)N/N=C/c1cc2c(cc1Br)OCO2 | . | 45.9 | 6.9% | . | -23.7% | 27.8*
Cc1cccc(-n2cc(CN3CCN(Cc4nccn4C)CC3)c(-c3cccc(F)c3)n2)c1 | . | 52.8* | 3.29µM* | . | -11.1% | 29.2*
Cc1ccc(S(=O)(=O)N2CCN(C(=O)c3ccc(OCc4c(C)noc4C)cc3)CC2)cc1 | -10.7%[46.1 µM] | -11.3 | . | 6.4% | 0.0% | -2.9
CC(C)(C)C(=O)NC(=O)Nc1ccccc1C(F)(F)F | 12.5% | 20.3 | 34.0% | 3.7% | 20.5% | 10.8*
O=C(O)c1cccc2c1C(=O)N(Cc1ccccc1)C2 | 6.7% | -6.3 | ? | 12.0% | -5.1% | 0.5
O=C(O)/C=C/C(=O)Nc1ccccc1C(=O)OCC(=O)c1ccc2c(c1)OCCO2 | -6.1%[46.1 µM] | 74.6* | -1.0% | 1.5% | ? | 24.9*
COc1ccc(C)cc1-n1c(N)c(C#N)c(C#N)c1-c1ccc(OC)c(OC)c1OC | -18.9% | 2.4 | 11.7µM* | -13.1% | 50.0% | 0.6
CC(C)CCNC(=O)c1onc(CSc2nc3ccccc3[nH]2)c1C(=O)NCCC(C)C | . | 11.8 | ? | . | 2.33µM* | 0.6
COc1cccc(-c2csc(N3CCN(C(=S)Nc4cccc(Cl)c4)CC3)n2)c1 | ? | 21.0 | ? | ? | -12.4% | 19.0
COc1cccc(-c2csc(N3CCN(C(=O)Nc4ccc(Cl)cc4)CC3)n2)c1 | . | 45.3* | ? | . | 25.2% | 28.4*
CCOc1ccc(NC(=O)c2cccc3ccccc23)cc1 | . | 36.6 | 12.0% | . | ? | 18.1*
O=Cc1ccc(-c2cccs2)s1 | ? | . | . | 10µM* | . | .
CCCCC1=CC2=CC(=O)C(C)(OC(=O)CC)C(=O)C2=CN1CCc1c[nH]c2ccccc12 (stereo unspecified) | . | 6.1 | 8.28µM* | . | 10.4µM* | 7.4
O=C(Nc1nnc(C(F)(F)F)s1)c1ccc(Br)s1 | ? | 54.3* | 39.2% | ? | 16.4% | 21.3*
